Reference: PubChem BioAssay (EPA / NIEHS)
Records with an inconclusive call do not appear. Some compounds were tested as several samples or in several runs, with calls that do not always agree. Active and inactive are the calls of the source. Rule for the calls: active = hit-call score of the fitted dose curve at least 0.9, where 1 is the maximum; inconclusive = response in the unintended direction; inactive = score below 0.9.

Assay: ATG_XTT_Cytotoxicity: Cytotoxicity Assessment in the Attagene TRANS-FACTORIAL HepG2 Assay (AID 2283584);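 for AC50: cells exposed to compound for 24 h before reading; active means loss of viability signal versus DMSO baseline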
Description: ATG_XTT_Cytotoxicity is a cell-based, single-readout assay that uses HepG2, a human liver cell line, with measurements taken at 24 hours after chemical dosing in a 24-well plate.ATG_XTT_Cytotoxicity is one of one assay component(s) measured or calculated from the ATG_XTT_Cytotoxicity assay. It is designed to make measurements of cell number, a form of viability reporter, as detected with […] signals by XTT cytotoxicity assay technology.Data from the assay component ATG_XTT_Cytotoxicity was analyzed into 1 assay endpoint. This assay endpoint, ATG_XTT_Cytotoxicity, was analyzed in the positive analysis fitting direction relative to DMSO as the negative control and baseline of activity. Using a type of viability reporter, loss-of-signal activity can be used to understand changes in the viability. Furthermore, this assay endpoint can be referred to as a primary readout, because the performed assay has only produced 1 assay endpoint. To generalize the intended target to other relatable targets, this assay endpoint is annotated to the cell cycle intended target family, where the subfamily is cytotoxicity.
Human liver HepG2 cells are transiently transfected with multiple reporter transcription units (MRTUs) in 6-well plates using FuGene 6 reagent (Roche; 3 ml FuGene/1 mg DNA). The MRTU constructs are regulated by a cis-regulating element (promoter). […] A major difference between the CIS and TRANS system is that in CIS activities of endogenous TFs are measured, whereas the TRANS assay evaluates changes in activities of exogenous, chimeric NR-Gal4 proteins. […] At the end of 24 hour incubation, total RNA was isolated using TriZol reagent (Invitrogen). The isolated RNA is then reverse-transcribed using oligo(dT) primer and Mo-MLV reverse transcriptase (Invitrogen) with DNAse I (Ambion) treatment for 30 min. The one-tenth of the produced cDNA was amplified by PCR using Taq DNA polymerase (Invitrogen) and two reporter sequence-specific primers. The PCR products were fluorescently labeled by primer extension with 6-arboxyfluorescein (6-FAM) 5'-labeled reporter sequence-specific primer (2 min at 95 C, 20 s at 68 C and 10 min at 72 C) and these products were digested with 5U of HpaI (New England Biolabs) for 2h at 37 C. The fragments were purified using Qiaquick PCR columns (Qiagen), analyzed on an ABI 3130xL genetic analyzer (Applied Biosystems) with peak positions identified by using a set of X-rhodamine (ROX)-labeled MapMarker1000 molecular weight standards (BioVentures). The raw capillary electrophoresis data was processed using Attagraph software (Attagene).

Question: With O=C1CCC(C2CCCCC2)CC1 as the compound, how does the outcome read?
Answer: The outcome was “inactive”.

Question: With CC/C(=C(/CC)c1ccc(O)cc1)c1ccc(O)cc1 as the compound, how does the outcome read?
Answer: Its outcome is “inactive”.

Question: For O=c1[nH]sc2ccccc12, which outcome is on record?
Answer: The outcome was “inactive”.

Question: For O=C(Nc1ccc(Cl)cc1)Nc1ccc(Cl)c(Cl)c1, which outcome is on record?
Answer: The outcome was “inactive”.

Question: With Cc1ncc(CO)c(CO)c1O as the compound, how does the outcome read?
Answer: The outcome was “inactive”.

Question: Which outcome does the source give for CCCCCCCCCCCC[N+](C)(C)C here?
Answer: The outcome was “inactive”.

Question: With OCCO as the compound, how does the outcome read?
Answer: The outcome was “inactive”.

Question: Which outcome does the source give for O=C1c2ccccc2C(=O)N1CCc1noc(-c2ccc(CN3CCCCCC3)s2)n1 here?
Answer: Its outcome is “inactive”.

Question: Which outcome does the source give for C[C@]12CC[C@@H]3c4ccc(O)cc4CC[C@H]3[C@@H]1CCC2=O here?
Answer: Its outcome is “inactive”.

Question: Which results are given for Cc1c2ccccc2c(C)c2c1ccc1ccccc12?
Answer: outcome: inactive; AC50: 56.2 µM (active)

Question: Which outcome does the source give for CCCCCc1ccc(N)cc1 here?
Answer: Its outcome is “inactive”.

Question: Which outcome does the source give for CC(C)(C)c1csc(-c2cc3cc(OCc4ccccc4CC(=O)O)ccc3o2)n1 here?
Answer: Its outcome is “inactive”.

Question: Which outcome does the source give for O=CCCCC=O here?
Answer: Its outcome is “inactive”.

Question: Which outcome does the source give for CCCCCCCCCC(=O)O here?
Answer: The outcome was “inactive”.

Question: For O=C1O[C@H]([C@@H](O)CO)C(O)=C1O, which outcome is on record?
Answer: Its outcome is “inactive”.

Question: For Cc1cccc2ccccc12, which outcome is on record?
Answer: Its outcome is “inactive”.

Question: With CCCCOC(=O)c1ccc(O)cc1 as the compound, how does the outcome read?
Answer: The outcome was “inactive”.

Question: With CCCCCCCCCCCO as the compound, how does the outcome read?
Answer: Its outcome is “inactive”.

Question: With Cc1oc2c(NC(=O)c3c(Cl)cccc3Cl)cccc2c1C(C)(C)O as the compound, how does the outcome read?
Answer: Its outcome is “inactive”.

Question: With CC(C)(c1cc(Br)c(O)c(Br)c1)c1cc(Br)c(O)c(Br)c1 as the compound, how does the outcome read?
Answer: Its outcome is “inactive”.

Question: Which outcome does the source give for c1ccc(C[n+]2cccc3ccccc32)cc1 here?
Answer: Its outcome is “inactive”.

Question: With CN1C(=O)N(c2ccccc2Br)Cc2cnc(Nc3ccc4c(c3)OCC(CO)O4)nc21 (stereo not given) as the compound, how does the outcome read?
Answer: Its outcome is “inactive”.

Question: Which outcome does the source give for COCC(C)OCC(C)OCC(C)O (stereo not given) here?
Answer: Its outcome is “inactive”.

Question: Which outcome does the source give for C[C@]12CC[C@@H]3c4ccc(O)cc4CC[C@H]3[C@@H]1CC[C@H]2O here?
Answer: Its outcome is “inactive”.

Question: For CCCCCCCCOC(=O)c1cc(O)c(O)c(O)c1, which outcome is on record?
Answer: The outcome was “inactive”.

Question: For CC1(C)NC(=O)N(c2ccc([N+](=O)[O-])c(C(F)(F)F)c2)C1=O, which outcome is on record?
Answer: The outcome was “inactive”.

Question: With CN1C(=O)CC[C@H]1c1cccnc1 as the compound, how does the outcome read?
Answer: The outcome was “inactive”.

Question: With Cc1cc(F)ccc1-c1cc(N2CC[C@@H](O)[C@H]2CO)ncc1N(C)C(=O)C(C)(C)c1cc(C(F)(F)F)cc(C(F)(F)F)c1 as the compound, how does the AC50 read?
Answer: Its AC50 is 23.3 µM (active).

Question: Which outcome does the source give for CCCCCCCC[Si](OCC)(OCC)OCC here?
Answer: The outcome was “inactive”.

Question: With CCCCCCCCOc1ccc(C(=O)c2ccccc2)c(O)c1 as the compound, how does the outcome read?
Answer: The outcome was “inactive”.

Question: Which outcome does the source give for CC(=O)N1CCN(c2ccc(OC[C@H]3CO[C@](Cn4ccnc4)(c4ccc(Cl)cc4Cl)O3)cc2)CC1 here?
Answer: The outcome was “inactive”.

Question: For Cc1cn([C@H]2C[C@H](N=[N+]=[N-])[C@@H](CO)O2)c(=O)[nH]c1=O, which outcome is on record?
Answer: The outcome was “inactive”.

Question: With O=C(O)c1ccccc1C(=O)OCc1ccccc1 as the compound, how does the outcome read?
Answer: The outcome was “inactive”.

Question: Which AC50 does the source give for Clc1ccccc1C(c1ccccc1)(c1ccccc1)n1ccnc1 here?
Answer: The AC50 was 24.2 µM (active).

Question: With CCO[Si](CCCNC(N)=O)(OCC)OCC as the compound, how does the outcome read?
Answer: The outcome was “inactive”.

Question: With O=c1c(-c2ccc(O)cc2)coc2cc(O)cc(O)c12 as the compound, how does the outcome read?
Answer: Its outcome is “inactive”.

Question: With Cc1ccc(C(C)C)cc1 as the compound, how does the outcome read?
Answer: Its outcome is “inactive”.

Question: With CCN(Cc1cccc(S(=O)(=O)O)c1)c1ccc(C(=C2C=CC(=[N+](CC)Cc3cccc(S(=O)(=O)O)c3)C=C2)c2ccccc2S(=O)(=O)[O-])cc1 as the compound, how does the outcome read?
Answer: The outcome was “inactive”.

Question: Which outcome does the source give for c1ccc2n[nH]nc2c1 here?
Answer: Its outcome is “inactive”.
